Measurements reported in PubChem BioAssay AID1159580 (chemical genetic matrix, 2015).
Out of some 5,500 compounds screened, about 2,000 (36%) were called active. Another 18% or so got no clear call; they are omitted. Rule as the data show it: active = normalized growth mostly below about 0.91 (no sharp cut-off); inconclusive = no clear call, values can overlap the other calls; inactive = mostly above about 0.92. This is one part of the list.

Assay: chemical genetic growth profiling, strain panel (AID 1159580);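 also: tested at 20 µM; growth read once vehicle control cultures reached saturation at 30 °C; 1 = growth at the plate median or of vehicle wells; lower values mean less growth of the strain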
Conditions: growth OD

Measured: normalized growth

CC(C)Nc1nc(Cl)nc(NC(C)C)n1
inactive: S. cerevisiae deletion strains, locus YJR075W, strain HOC1, hits give low values 1.01 | S. cerevisiae deletion strains, locus YKL009W, strain mrt4, hits give low values 1.01 | S. cerevisiae deletion strains, locus YKL068W, hits give low values 1.01 | S. cerevisiae deletion strains, locus YKL085W, strain MDH1 (second series), hits give low values 1 | S. cerevisiae deletion strains, locus YKL085W, strain MDH1, hits give low values 1 | S. cerevisiae deletion strains, locus YKL160W, strain elf1, hits give low values 1 | S. cerevisiae deletion strains, locus YKL190W, strain CNB1, hits give low values 1.01 | S. cerevisiae deletion strains, locus YKR001C, strain vps1, hits give low values 1.01 | S. cerevisiae deletion strains, locus YKR026C, strain gcn3, hits give low values 0.994 | S. cerevisiae deletion strains, locus YKR091W, strain srl3, hits give low values 0.998 | S. cerevisiae deletion strains, locus YLL001W, strain dnm1, hits give low values 1.01 | S. cerevisiae deletion strains, locus YLL026W, hits give low values 0.991 | S. cerevisiae deletion strains, locus YLL041C, strain sdh2, hits give low values 1 | S. cerevisiae deletion strains, locus YLR027C, strain aat2, hits give low values 0.995 | S. cerevisiae deletion strains, locus YLR039C, strain RIC1, hits give low values 0.995 | S. cerevisiae deletion strains, locus YLR058C, strain SHM2, hits give low values 1.01 | S. cerevisiae deletion strains, locus YLR102C, strain apc9, hits give low values 1.02 | S. cerevisiae deletion strains, locus YLR113W, strain HOG1, hits give low values 1 | S. cerevisiae deletion strains, locus YLR221C, strain rsa3, hits give low values 0.994 | S. cerevisiae deletion strains, locus YLR258W, strain gsy2, hits give low values 1 | S. cerevisiae deletion strains, locus YLR262C, strain YPT6 (second series), hits give low values 0.935 | S. cerevisiae deletion strains, locus YLR262C, strain YPT6, hits give low values 0.984 | S. cerevisiae deletion strains, locus YLR268W, strain sec22, hits give low values 0.992 | S. cerevisiae deletion strains, locus YLR320W, strain mms22, hits give low values 0.995 | S. cerevisiae deletion strains, locus YLR330W, strain CHS5, hits give low values 1.01 | S. cerevisiae deletion strains, locus YLR342W, strain FKS1 (second series), hits give low values 1.01 | S. cerevisiae deletion strains, locus YLR342W, strain FKS1, hits give low values 1.01 | S. cerevisiae deletion strains, locus YLR357W, strain rsc2, hits give low values 0.95 | S. cerevisiae deletion strains, locus YLR370C, strain arc18, hits give low values 1 | S. cerevisiae deletion strains, locus YLR371W, strain rom2, hits give low values 1.01 | S. cerevisiae deletion strains, locus YLR384C, strain iki3, hits give low values 1 | S. cerevisiae deletion strains, locus YLR418C, strain cdc73, hits give low values 0.979 | S. cerevisiae deletion strains, locus YML016C, strain PPZ1, hits give low values 1.01 | S. cerevisiae deletion strains, locus YML032C, strain rad52, hits give low values 1.01 | S. cerevisiae deletion strains, locus YML120C, strain ndi1, hits give low values 0.998 | S. cerevisiae deletion strains, locus YML124C, strain tub3, hits give low values 1.01 | S. cerevisiae deletion strains, locus YMR058W, strain fet3, hits give low values 1.01 | S. cerevisiae deletion strains, locus YMR078C, strain ctf18, hits give low values 1.02 | S. cerevisiae deletion strains, locus YMR125W, strain sto1, hits give low values 0.997 | S. cerevisiae deletion strains, locus YMR129W, hits give low values 0.994 | S. cerevisiae deletion strains, locus YMR205C, strain PFK2, hits give low values 0.985 | S. cerevisiae deletion strains, locus YMR223W, strain ubp8, hits give low values 1.01 | S. cerevisiae deletion strains, locus YMR231W, strain pep5, hits give low values 0.999 | S. cerevisiae deletion strains, locus YMR263W, strain SAP30, hits give low values 1.02 | S. cerevisiae deletion strains, locus YMR307W, strain GAS1, hits give low values 1.02 | S. cerevisiae deletion strains, locus YNL067W, strain RPL9B, hits give low values 0.999 | S. cerevisiae deletion strains, locus YNL071W, strain lat1, hits give low values 1 | S. cerevisiae deletion strains, locus YNL128W, strain TEP1, hits give low values 1 | S. cerevisiae deletion strains, locus YNL153C, strain GIM3, hits give low values 0.989 | S. cerevisiae deletion strains, locus YNL183C, strain NPR1, hits give low values 0.935 | S. cerevisiae deletion strains, locus YNL209W, strain ssb2, hits give low values 0.999 | S. cerevisiae deletion strains, locus YNL233W, strain BNI4, hits give low values 1.02 | S. cerevisiae deletion strains, locus YNL248C, strain rpa49, hits give low values 0.982 | S. cerevisiae deletion strains, locus YNL250W, strain rad50, hits give low values 1.01 | S. cerevisiae deletion strains, locus YNL271C, strain bni1, hits give low values 1.01 | S. cerevisiae deletion strains, locus YNL298W, strain CLA4, hits give low values 1.02 | S. cerevisiae deletion strains, locus YNL307C, strain MCK1, hits give low values 1.02 | S. cerevisiae deletion strains, locus YNL322C, strain KRE1 (second series), hits give low values 0.992 | S. cerevisiae deletion strains, locus YNL322C, strain KRE1, hits give low values 1.01 | S. cerevisiae deletion strains, locus YNR049C, strain mso1, hits give low values 1 | S. cerevisiae deletion strains, locus YNR052C, strain pop2, hits give low values 1.01 | S. cerevisiae deletion strains, locus YOL006C, strain TOP1, hits give low values 1.03 | S. cerevisiae deletion strains, locus YOL012C, strain htz1 0.789 | S. cerevisiae deletion strains, locus YOL147C, strain pex11, hits give low values 1.01 | S. cerevisiae deletion strains, locus YOR001W, strain rrp6, hits give low values 0.999 | S. cerevisiae deletion strains, locus YOR061W, strain CKA2, hits give low values 0.998 | S. cerevisiae deletion strains, locus YOR069W, strain VPS5, hits give low values 1.01 | S. cerevisiae deletion strains, locus YOR070C, strain gyp1, hits give low values 1.01 | S. cerevisiae deletion strains, locus YOR080W, strain dia2, hits give low values 0.994 | S. cerevisiae deletion strains, locus YOR083W, strain WHI5, hits give low values 1 | S. cerevisiae deletion strains, locus YOR106W, strain vam3, hits give low values 1.01 | S. cerevisiae deletion strains, locus YOR136W, strain idh2, hits give low values 1.01 | S. cerevisiae deletion strains, locus YOR144C, strain elg1, hits give low values 1 | S. cerevisiae deletion strains, locus YOR184W, strain ser1, hits give low values 1.02 | S. cerevisiae deletion strains, locus YOR231W, strain MKK1, hits give low values 0.978 | S. cerevisiae deletion strains, locus YOR265W, strain rbl2, hits give low values 1 | S. cerevisiae deletion strains, locus YOR270C, strain vph1, hits give low values 1.01 | S. cerevisiae deletion strains, locus YOR290C, strain snf2, hits give low values 1.02 | S. cerevisiae deletion strains, locus YOR316C, strain cot1, hits give low values 1.01 | S. cerevisiae deletion strains, locus YPL051W, strain arl3, hits give low values 0.997 | S. cerevisiae deletion strains, locus YPL055C, strain LGE1, hits give low values 0.983 | S. cerevisiae deletion strains, locus YPL078C, strain atp4, hits give low values 0.999 | S. cerevisiae deletion strains, locus YPL106C, strain sse1, hits give low values 1 | S. cerevisiae deletion strains, locus YPL240C, strain hsp82, hits give low values 1.01 | S. cerevisiae deletion strains, locus YPL241C, strain CIN2, hits give low values 1 | S. cerevisiae deletion strains, locus YPL256C, strain CLN2, hits give low values 0.966 | S. cerevisiae deletion strains, locus YPR119W, strain clb2, hits give low values 1.01 | S. cerevisiae deletion strains, locus YPR141C, strain kar3, hits give low values 1.02 | S. cerevisiae deletion strains, locus YPR163C, strain tif3, hits give low values 1 | S. cerevisiae deletion strains, locus YPR167C, strain met16, hits give low values 1.01 | S. cerevisiae deletion strains, strain wtn01, hits give low values 1.01 | S. cerevisiae strains, strain wild type, hits give low values 1
